Results published in PubChem BioAssay AID624352 (Sanford-Burnham Center for Chemical Genomics, 2012).
Hit rate of the full screen: of about 360,000 compounds, about 2,600 (0.72%) were called active. The sample as a whole holds a higher share of actives than the screen did. Unmarked numbers belong to inactive results.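 Rule for the calls: active = inhibition of the luminescence signal of 40% or more relative to plate controls, in a single-dose primary screen at 18.75 µM; inactive = the rest.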

test: HIF-2a reporter inhibitors, primary screen, luminescence, 786-0 RCC cells (AID 624352); conditions: 786-0 RCC cells HIF-2a reporter, luciferase luminescence, overnight; at 18.8 µM; hits give high values

Row | SMILES | inhibition
1 | O=c1c2ccccc2cnn1Cc1n[nH]c(=S)n1-c1ccccc1F | 13.1%
2 | O=C(COc1nsnc1N1CCOCC1)Nc1ccccc1Cl | -40.8%
3 | Cc1cc(Br)cn2c(Cc3ccccc3C(F)(F)F)c(C3CCCCC3)nc12 | 7.15%
4 | OCCN1CCN(C(=S)c2ccc(-c3ccccc3)cc2)CC1 | 88.1% (active)
5 | O=C(/C=C/Sc1ncn[nH]1)c1ccc(Cl)cc1 | 88.1% (active)
6 | Cc1ccc(CS(=O)(=O)CCC(=O)NC2CC2)cc1 | 11.4%
7 | OCCN1CCN(CCO)C1=S | 9.5%
8 | Cc1nc(C(F)(F)F)ccc1C(=O)N1CCC1(C)C(=O)NS(=O)(=O)c1ccccc1 (stereo unspecified) | 18.3%
9 | COc1ccc2nc(-c3ccccn3)ccc2c1 | -77.1%
10 | O=C(/C=C/c1ccc(Cl)c([N+](=O)[O-])c1)c1ccc(O)cc1 | 79% (active)
11 | CCCCNC(=O)OCCSCCS(=O)(=O)c1ccc(Cl)cc1 | 10.7%
12 | CN1c2ccc(C=O)c3c(C=O)ccc(c23)N(C)C1(C)C | 25.6%
13 | O=C(CCN1C(=O)c2ccccc2C1=O)Nc1ccncc1 | 13.6%
14 | O=C(CNC(=O)OCc1ccccc1)Oc1cc2oc(=O)cc(-c3ccccc3)c2cc1Cl | -13.9%
15 | O=C(CN1C(=O)/C(=C\c2ccc(C(F)(F)F)cc2)Sc2ccccc21)NCc1ccco1 | -23.3%
16 | NC(=O)c1cc(S(=O)(=O)N2CCCC2)ccc1OCc1ccc(F)cc1 | 24%
17 | N#CC1=C(N)OC2=C(C(=O)CCC2)C1C1CC=CCC1 (stereo unspecified) | -5.19%
18 | Cc1cc(O)ccc1-c1cc(C(=O)NCc2cc(C(F)(F)F)cc(C(F)(F)F)c2)[nH]n1 | 15.8%
19 | Cc1ccc(-c2nc3ccc(Br)cn3c2Cc2ccccc2C(F)(F)F)cc1 | -290%
20 | COCCCNC(=O)CNC(=O)c1nn(-c2ccc(OC)cc2)c(=O)c2ccccc12 | 4.73%
21 | CCOc1cccc(NC(=O)Cn2nc(-c3ccc4c(c3)OCCO4)ccc2=O)c1 | 3.02%
22 | O=C(Nc1ccccc1Cl)/C(Cl)=C(\Cl)S(=O)c1ccccc1 (stereo unspecified) | 95.4% (active)
23 | O=c1oc2ccccc2cc1-c1cn(-c2ccccc2)c(=S)[nH]1 | 73.6% (active)
24 | CC1Cc2ccccc2N1C1=CC(=O)CC(C)(C)C1 (stereo unspecified) | 9.32%
25 | O=c1onc(-c2c(F)cccc2F)n1-c1ccccc1Cl | 11.8%
26 | CCN1CCN(C(=O)C2(NC(=O)Nc3cccc(F)c3)CCCCC2)CC1 | 9.23%
